The source of these data is PubChem BioAssay (NCI).

Where “and” joins values, the source holds several entries; their conditions need not be identical. Equal values may be shown once. Compounds without any hit were thinned out: in the full panel of roughly 83,000, 20% have a hit.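 Treatment: one concentration, 48 hours, 96-well format. Scoring: percent growth, with anything below 10 considered active.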 Unmarked numbers belong to inactive results.

In this assay the test system is A549/ATCC NSCLC. Kind of assay: NCI-60 one-dose screen, 48 h (100 = growth as untreated, 0 = no growth, -100 = all killed). As to conditions: 10 µM unless noted.
For the molecule `C=C[C@]1(C)C=C2CC[C@@H]3C(C)(C)C(=O)CC[C@@]3(C)[C@@H]2CC1`, the growth was 101%.
With `CN(C)CC1(C)Cc2ccsc2C1O` (stereo not drawn), the growth is 112% and 110%.
Turning to `CCN(CC)/C([O-])=c1\cccc\c1=C1\N=C(c2ccccc2)N=C1[n+]1ccc(-c2ccccc2)cc1`, the growth was 97.9%.
Regarding `Cc1oc2c(Cc3ccc(NC(=O)c4ccc(Cl)cc4)cc3)ncnc2c1C(=O)NO`, the growth is 88.5%.
For the molecule `COc1cc(CNC(=O)CCCC/C=C/C(C)C)ccc1O`, the growth was 106% and 115%.
On to `CC1=C2[C@@H](CC1)[C@]1(C)O[C@@](C(C)C)(C[C@H]1OC(=O)CO)[C@H]2OC(=O)C1CC1c1ccccc1` (stereo partly drawn), for which the growth is 73.9%.
On to `O=C1OCC2=C1C(c1cccc(C(F)(F)F)c1)c1cc3c(cc1N2CCO)CCC3` (stereo not drawn), for which the growth was 12.4%.
For `COc1ccc(/C=N/C2=C(C#N)C(c3ccccc3)c3c(ccc4ccccc34)O2)cc1` (stereo not drawn), the growth was 41.9%.
Take `O=C(CCl)N(O)c1ccc(/C=C/c2ccccc2)cc1`: the growth is 90.3% and 65%.
For `N#C/C(=C\c1ccc(Br)cc1)n1nnc2c(F)cccc21`, the growth was 14.8%.
Turning to `O=C(/C=C/c1ccccc1)c1cccs1`, the growth was 93.9% and 94.3%.
Turning to `COc1ccc(Nc2nn3c(SCC(=O)c4ccc(C)cc4)nnc3s2)cc1`, the growth was 96.6%.
As to `CN(Cc1ccccc1)c1nc(Cl)c(C2CC(c3ccc4c(c3)OCO4)=NN2c2cc(Cl)cc(Cl)c2)s1` (stereo not drawn), the growth was 90.7%.
